# Measurements as given in PubChem BioAssay (NCI).
# About 83,000 compounds went through this panel and 20% of them were active in at least one assay; those are over-represented in the sample as a whole.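 For each line, cells grew in 96-well plates with the test compound present at a single concentration for 48 hours.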 Values without a mark were called inactive. Calls of active or inactive are those of the source.
# Test system: NCI-H460 lung
# Experiment: NCI-60 one-dose screen, 48 h (100 = growth as untreated, 0 = no growth, -100 = all killed)
# Conditions: 10 µM unless noted
# Description: Growth inhibition of the NCI-H460 human Non-Small Cell Lung tumor cell line is measured as a screen for anti-cancer activity. Cells are grown in 96 well plates and exposed to the test compound for 48 hours. Compounds are tested at a single concentration, which is 10^-5 M for most compounds. The reported endpoint is percent growth (GI% or GIPRCNT), where numbers from 0 - 100% represent growth inhibition, and numbers from -100% - 0 represent cell death. For example, a value of 40 represents 60% growth inhibition. A value of 0 means no net growth occurred over the course of the experiment. A value of -40 indicates 40% of cells at the beginning of the experiment died by the end of the experiment. A value of -100 means all cells are dead at the end of the experiment.
# NCI-60 Human Tumor Cell Lines Screen was performed using the standard one-dose NCI protocol, which is described in more detail at https://dtp.cancer.gov/discovery_development/nci-60/default.htm.
# Compounds with GIPRCNT values below 10 were considered active. Activity score was based on GIPRCNT using the following formula: […]
# Score is 0 for GIPRCNT values of 100 or above, 50 for GIPRCNT values of 0, and 100 for GIPRCNT values of -100.
row,SMILES,growth
1,C1=C2CCCC3=Cc4ccccc4OC23Oc2ccccc21,13.5%
2,CCOC(=O)C1=C(c2ccccc2)N=C2SC=C(c3cccc([N+](=O)[O-])c3)N2C1c1ccc(O)cc1 (stereo not given),101%
3,Cc1ccc(S(=O)(=O)c2nc(-c3ccccc3)oc2S(C)=O)cc1 (stereo not given),73.1%
4,CC(C)c1nc(N(C)S(C)(=O)=O)nc(-c2ccc(F)cc2)c1/C=C/C(=O)C[C@@H](O)CC(=O)O,108%
5,NC(=N\N=C/c1ccc(Cl)cc1Cl)/C(N)=N\N=C/c1ccc(Cl)cc1Cl,20.7%
6,Cc1csc(Nc2nc(-c3cccc(Cl)c3)nc(C(Cl)(Cl)Cl)n2)n1,9.9% (active)
7,CNC(=O)c1cc(Oc2ccc3nc(NC(=O)c4cc(C(F)(F)F)cc(C(F)(F)F)c4)sc3c2)ccn1,15.7%
8,C=CCn1c(SCC(=O)Nc2ccc(C(=O)/C=C/c3ccc(Cl)cc3)cc2)nnc1-c1ccc(Cl)c(Cl)c1,90.2%
9,[2H]C([2H])([2H])Oc1ccc(/C=C/C(=O)/C=C(O)/C=C/c2ccc(OC([2H])([2H])[2H])c(OC([2H])([2H])[2H])c2)cc1OC([2H])([2H])[2H],46.7%
10,Cc1c(-c2cnc3ccc(Cl)cc3c2C(=O)O)nnn1-c1ccc(Cl)cc1,107%
11,CN1/C(=C/C=C/c2n(Cc3ccc4ccccc4c3)c(Cl)c(Cl)[n+]2Cc2ccc3ccccc3c2)Oc2ccccc21,-74.5% (active)
12,O=C(Nc1ccc(Oc2cccc(F)c2)c(Cl)c1)c1cnccn1,22.1%
13,O=C1C(Nc2ccc(Br)cc2)=C(I)C(=O)c2ncccc21,23.3%
14,O=C(CN1C(=O)c2ccccc2S1(=O)=O)Nc1nc(-c2cc3ccccc3oc2=O)cs1,105%
15,COC(=O)[C@@H](Cc1c[nH]c2ccccc12)NC[C@@H](O)CN1C(=O)/C(=C\c2cc(OC)c(OC)c(OC)c2)c2ccccc21,68.2%
16,COc1ccc(NC(=O)c2ccc(Cl)cc2Cl)cc1,97.8%
17,CN(C)C(=O)OCc1ccc2c(Cl)cc(Cl)c(O)c2n1,31.3%
18,C#CCOc1cccc(Nc2c(Cl)c(CCl)nc3ccc(Oc4ccccc4)cc23)c1,96.2%
19,Cn1ccnc1C(=O)/C=C/c1ccc(CC(=O)Nc2cc(F)c(F)c(F)c2)cc1,5.19% (active)
20,Nc1ncc(-c2ccc3ncnc(N4CCc5cc(F)c(Cl)cc54)c3c2)cn1,38.8%

row,SMILES,growth
1,COc1cccc(NC(=O)c2sc3nc(C)c(C(=O)c4ccccc4)cc3c2N)c1,61.2%
2,Cn1cc(-c2nc(-c3c[nH]c4c(Cl)nccc34)cs2)c2ccccc21,95.5%
3,CC1(C)CC[C@]2(CO)CC[C@]3(C)C(=CC[C@@H]4[C@@]5(C)CCNCC(C)(C)[C@@H]5CC[C@]43C)[C@@H]2C1,49.5%
4,COc1ccc(C2=NN(C=O)C(c3ccc(Oc4nc5c(c(=O)n(C)c(=O)n5C)n4C)c(OC)c3)C2)cc1 (stereo not given),99%
5,CO[C@H]1/C=C/O[C@@]2(C)Oc3c(C)c(O)c4c(O)c(c5c(nc6cc(C)ccn65)c4c3C2=O)NC(=O)/C(C)=C\C=C\[C@H](C)[C@H](O)[C@@H](C)C(O)[C@@H](C)[C@H](OC(C)=O)[C@@H]1C (stereo not given in full),114%
6,CC(C)(C)CC(C)(C)Nc1c(-c2c(O)c3ccccc3oc2=O)nc2sccn12,111%
7,CC(=O)OCC(=O)O[C@@H]1C[C@]2(C(C)C)O[C@@]1(C)[C@@H]1CC[C@@H](C)[C@H]1[C@@H]2OC(=O)/C=C/c1ccccc1,90.2%
8,CC(=O)c1c(/C=C/c2ccc(C)cc2)c2ccccc2[nH]c1=O,91.3%
9,CN(C)CCOc1nc2c3cc([N+](=O)[O-])ccc3nn2c2ccccc12,4.99% (active)
10,O=C(/C=C/c1ccc(Cl)cc1)c1ccc(-n2cc(CN3CCN(c4cc5c(cc4F)c(=O)c(C(=O)O)cn5C4CC4)CC3)nn2)cc1,82.2%
11,O=C1c2c(c3c4cc(F)ccc4oc3c3[nH]c4ccccc4c23)C(=O)N1O,5.01% (active)
12,CS(=O)(=O)c1ccc(/C(=N/NC(N)=S)c2ccc(F)cc2)cc1,102%
13,Cn1cc(-c2ccc3c(Nc4cccc(NC(=O)Nc5cccc(F)c5)c4)ncnc3c2)cn1,29.1%
14,Oc1cccc(-c2nc(-c3n[nH]c(=S)n3-c3ccccc3)cc3c2[nH]c2ccccc23)c1,8.82% (active)
15,COc1cc(OCc2cccc(-c3ccccc3)c2C)cc(OC)c1CN1CCCCC1C(=O)NCCOCCOCCN (stereo not given),41.8%
16,CCOC(=O)c1c(C)n2c(=O)cc(C)c3c(OC(C)=O)c(OC(C)=O)cc1c32,40.8%
17,OC1CSSC1Cn1cnc2c(Nc3ccc(F)c(Cl)c3)ncnc21 (stereo not given),68.4%
18,CCOC(=O)C1=C(c2ccccc2)N=C2N(c3ccccc3)N=C(C(C)=O)N2C1c1ccc(Br)cc1 (stereo not given),98%
19,C#CC(F)(F)[C@]1(O)CCC2C3CCC4=CC(=O)CCC4=C3[C@@H](c3ccc(N(C)C)cc3)C[C@@]21C (stereo not given in full),93.4%
20,CCOc1ccc(N2C(=O)CCSC2=S)cc1,106%
